According to PubChem BioAssay (NCI):
This is part of a sample that, as a whole, favours compounds with a hit. Of some 83,000 tested, about 20% had one in any assay.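 Values shown are percent growth following 48 h exposure of cells in 96-well plates to a single concentration of compound; below 10 was considered active.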 Unmarked numbers belong to inactive results. Activity calls are given as the source filed them.

test system: SNB-19 CNS; experiment: NCI-60 one-dose screen, 48 h (100 = growth as untreated, 0 = no growth, -100 = all killed); conditions: 10 µM unless noted
Method: Growth inhibition of the SNB-19 human tumor cell line is measured as a screen for anti-cancer activity. Cells are grown in 96 well plates and exposed to the test compound for 48 hours. Compounds are tested at a single concentration, which is 10^-5 M for most compounds. The reported endpoint is percent growth (GI% or GIPRCNT), where numbers from 0 - 100% represent growth inhibition, and numbers from -100% - 0 represent cell death. For example, a value of 40 represents 60% growth inhibition. A value of 0 means no net growth occurred over the course of the experiment. A value of -40 indicates 40% of cells at the beginning of the experiment died by the end of the experiment. A value of -100 means all cells are dead at the end of the experiment.
NCI-60 Human Tumor Cell Lines Screen was performed using the standard one-dose NCI protocol, which is described in more detail at https://dtp.cancer.gov/discovery_development/nci-60/default.htm.
Compounds with GIPRCNT values below 10 were considered active. Activity score was based on GIPRCNT using the following formula: […]
Score is 0 for GIPRCNT values of 100 or above, 50 for GIPRCNT values of 0, and 100 for GIPRCNT values of -100.

Row | SMILES | growth
1 | COc1cc(-c2nc3ccc(C)cc3[nH]2)ccc1OCC(=O)N=Nc1c(O)[nH]c2ccc(Cl)cc12 | 3.43% (active)
2 | O=C1NC(=O)c2c1c1c3ccccc3[nH]c1c1oc3cc(Br)ccc3c21 | 72.8%
3 | O=C(/C=C/c1ccc(Br)cc1)c1ccc(-n2cc(CN3CCN(c4cc5c(cc4F)c(=O)c(C(=O)O)cn5C4CC4)CC3)nn2)cc1 | 86.9%
4 | COc1cc2c(cc1O)[C@@]1(C)[C@H](c3ccccc3Br)OC(=O)N1CC2 | 95.2%
5 | CC(C)C[C@@H](C(=O)N[C@H](C(=O)OC1CCCC1)c1ccccc1)[C@H](O)C(=O)NO | 76.2%
6 | COc1cc2nc(Nc3cccc(F)c3)nc(Nc3cc(C)[nH]n3)c2cc1OC | -89.2% [20 µM] (active)
7 | Clc1ccc(-c2cn3ccsc3n2)c(Cl)c1Cl | 105%
8 | O=C(/C=C/c1cccc(Cl)c1)c1cccc(OCCCCOc2cccc(C(=O)/C=C/c3cccc(Cl)c3)c2)c1 | 91%
9 | Cc1ccc(C)c2c1C(O)(C#Cc1ccccc1)c1ccccc1C2(O)C#Cc1ccccc1 (stereo not given) | 70.4%
10 | O=C(N/N=C/c1ccc([N+](=O)[O-])cc1)c1ccc2nc(-c3ccc(Cl)cc3)[nH]c2c1 | 52%
11 | Cc1ccc(C)n1/C=C/n1c(C)ccc1C | 98.4%
12 | O=c1[nH]cnc2c1C(c1ccc(Br)cc1)c1sc3c(F)cccc3c1O2 (stereo not given) | 91.8%
13 | CCCCCCCCCCCCCCCCOC(=O)c1c(C)[nH]c(/C=C2\N=C(c3ccc[nH]3)C=C2OC)c1C | 84.6%
14 | O=C(Cn1nnc2ccccc21)N/N=C/c1ccccc1F | 103%
15 | COC1=CC(c2ccc[nH]2)=N/C1=C\c1[nH]c(C)c(CC(=O)OCc2ccccc2)c1C | 23.5%
16 | COc1ccc(C2=Nc3c/c(=C\c4c(O)[nH]c5cc(Cl)ccc45)ccc3=N2)cc1 | 95.1%
17 | CCNc1nc(-c2ccc(F)cc2)c(C#N)c(=O)n1C | 60.6%
18 | Cc1ccc(/C=C/C(=O)c2ccc(NC(=O)CSc3nc4c([nH]3)c(=O)n(C)c(=O)n4C)cc2)c(C)c1 | 0.886% (active)
19 | CC1(C)C2CC=C(/C=N/NC(=O)C3CCC(=O)N3)C1C2 (stereo not given) | 106%
20 | COc1ccc(C2=CN3CC=CCC3CC2=O)cc1 (stereo not given) | 107%

Row | SMILES | growth
21 | CCOc1ccc(NC(=O)c2cc(OC)c(OC)c(OC)c2)cc1 | 49.6%
22 | N#CCC1=NC(c2cccs2)=Nc2ccccc2S1 | 87.9%
23 | COc1ccc(C(C)=O)cc1S(N)(=O)=O | 99.7%
24 | N#Cc1c(-c2cccc([N+](=O)[O-])c2)cc(-c2ccc(Nc3nc(Nc4ccc(F)cc4)nc(Nc4ccc(F)cc4)n3)cc2)nc1N | 104%
25 | O=C(CCCCNC(=O)c1cc(=O)c(O)co1)Nc1ccccc1 | 102%
26 | N=C(N)c1ccc(-c2ccc(-c3ccc(Cl)cc3Cl)s2)cc1F | -34.3% (active)
27 | Cc1c2cnccc2c(C)c2c1c1cc(C3OCCCO3)ccc1n2C | -3.48% (active)
28 | O=C(CCCCCCN1CC(=O)N2[C@@H](C3CCCCC3)c3[nH]c4ccccc4c3C[C@H]2C1=O)NO | 74.6%
29 | Cn1c(/C=C/[N+](=O)[O-])cc2ccccc21 | 57.7%
30 | CC(=O)c1c(Nc2ccc(F)c(F)c2F)[nH]c2c(F)cc(F)cc2c1=O | 22%
31 | C=C1C(=O)O[C@H]2[C@H]1CC/C(COC(=O)/C=C\C(=O)NCc1ccc(Cn3c(=O)sn(-c4ccccc4)c3=O)cc1)=C\CC[C@@]1(C)O[C@@H]21 | 107%
32 | CN(C)c1ccc(-c2cc(-c3ccc(Nc4nc(Nc5ccc(Cl)cc5)nc(Nc5ccc(Cl)cc5)n4)cc3)nc(N)c2C#N)cc1 | 97.8%
33 | CSCCC(NC(=O)c1ccccc1)C(=O)N/N=C1\S/C(=C/c2ccc(Cl)cc2)C(=O)N1C (stereo not given) | 68.1%
34 | O=C(CCl)Nc1ccc2c(Nc3cc(O)ccc3Cl)ncnc2c1 | -61.9% (active)
35 | O=C(c1ccc(Cl)cc1Cl)N1c2ccccc2Sc2ccccc21 | 57.3%
36 | COc1ccc2c(c1)c(-c1nonc1-c1c[nH]c3ccc(Br)cc13)cn2C | 52.2%
37 | Cc1ccc(/C=C(\C#N)C(=O)Nc2ncc(Cc3cc(Cl)ccc3Cl)s2)o1 | 27.6%
38 | CN1CCN(Cc2cc(NC(=O)c3cccc(C#Cc4cccc5[nH]nc(N)c45)c3)cc(C(F)(F)F)c2)CC1 | 52.1%
39 | Oc1c(CN2CCCC2)cc(COCc2ccccc2)c2cccnc12 | 25.5%
40 | CCN(CC)CCCC(C)Nc1ccc2cc(OC)ccc2n1 (stereo not given) | 106%
